Pin1 inh: qHTS Assay to Find Inhibitors of Pin1 | AID 504891, 2011 | Pin1 FP peptide displacement, HiFluor488, 10 min | Peptidyl-prolyl cis-trans isomerase NIMA-interacting 1 (Homo sapiens), Q13526 | 390,000 tested, 0.009% active | Potency, µM (series often up to 115 µM), inactives show at the highest dose activity, negative = inhibition, hits mostly inhibitors; active means well fitted inhibition curve with a large enough effect in the polarisation, with a control signal flat, not every such curve was filed as active; inconclusive means small, poorly fitted or top-dose-only effect, or effect the other way, or a change in a side signal; inactive means no such curve, though single readings can be large or run the other way; the % refers to the polarisation; further: potency means the concentration at half of the fitted maximal effect
Target sequence (Q13526 whole entry, looked up): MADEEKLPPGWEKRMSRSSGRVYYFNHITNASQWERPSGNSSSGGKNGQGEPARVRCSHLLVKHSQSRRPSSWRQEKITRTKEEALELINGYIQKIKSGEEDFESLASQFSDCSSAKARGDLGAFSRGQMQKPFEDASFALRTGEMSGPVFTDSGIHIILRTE
PI5P4Ka inh: qHTS for Inhibitors of phosphatidylinositol 5-phosphate 4-kinase (PI5P4K). PI5P4Kalpha enzyme, ADP-Glo luminescence, 60 min; active compounds read low. Phosphatidylinositol 5-phosphate 4-kinase type-2 alpha (Homo sapiens), P48426. 330,000 tested, 1.2% active. max response, %; active means max response of -50% or lower; inconclusive means between -30% and -50%; inactive means -30% or higher; further: value at the top dose of about 77 µM
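Quantitative HTS of the MLSMR library against PI5P4Kalpha with substrate. ATP added last at 5 microM final; room temperature, 60 minutes. Remaining ATP depleted, ADP converted and read as luminescence.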
PI4K2A block: qHTS for small molecular inhibitors of PI4K2A. Phosphatidylinositol 4-kinase type 2-alpha (Homo sapiens), Q9BTU6. purified PI4K2A, ADP-Glo luminescence, 1 h; active compounds read low. activity change, negative = inhibition, % at 76.9 µM. 420,000 tested, 0.13% active; in the data active means activity change below about -50%; inconclusive means mostly about -30% to -49%;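 further: -100% = wells without enzyme as full effect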
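Compounds are screened against recombinant PI4K2A using PI as substrate and ATP, the latter dispensed at 300 microM. Reactions run one hour at ambient temperature before ADP-Glo detection; full inhibition defined by wells lacking enzyme.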
PGK inhibitor: qHTS Assay to Find Inhibitors of Phosphoglycerate Kinase | AID 602233, 2012 | Phosphoglycerate kinase, glycosomal (Trypanosoma brucei brucei), P07378 | 380,000 tested, 0.043% active | PGK/GAPDH coupled, Kinase-Glo luminescence, 60 min | Potency, µM (titrated, usually from 57.5 µM), inactives show top-dose activity change, negative = inhibition, actives largely listed as inhibitors; active means well fitted inhibition curve with a large enough effect; inconclusive means small, poorly fitted or top-dose-only effect; inactive means no such curve, though single readings can be large or run the other way; further: potency means the concentration at half of the fitted maximal effect; nearly all actives have a fitted effect of over 60% in size
Target sequence (P07378 whole entry, looked up): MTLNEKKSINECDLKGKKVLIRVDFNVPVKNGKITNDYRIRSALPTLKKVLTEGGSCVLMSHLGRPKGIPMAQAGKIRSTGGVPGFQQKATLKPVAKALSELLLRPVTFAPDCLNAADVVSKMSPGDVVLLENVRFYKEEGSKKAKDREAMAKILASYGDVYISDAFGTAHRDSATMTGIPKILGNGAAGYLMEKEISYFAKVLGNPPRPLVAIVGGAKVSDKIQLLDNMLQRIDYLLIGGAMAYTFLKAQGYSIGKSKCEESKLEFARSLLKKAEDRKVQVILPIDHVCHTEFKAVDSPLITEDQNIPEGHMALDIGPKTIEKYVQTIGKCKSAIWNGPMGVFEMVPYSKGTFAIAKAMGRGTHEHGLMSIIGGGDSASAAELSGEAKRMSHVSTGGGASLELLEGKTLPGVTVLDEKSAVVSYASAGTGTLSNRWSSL
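Luminescent ATP detection (Kinase-Glo Plus) follows a 60-minute room-temperature incubation, with wells lacking PGK as controls. Buffer: 100 mM TEA (pH 7.6), 5 mM MgCl2, 0.01% Tween-20. Coupling enzyme GAPDH (100 nM final) supplies unstable 1,3-BPG in-well.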
Starred values were filed as active, the others as inactive; i = inactive; ? = inconclusive; · = not tested or not shown; ! = repeats disagree; [ ] = dose if it differs, or a comment. The full list was thinned out, with hits kept by preference. Unless noted, on the % scale 0 is the no-effect control and ±100 the full control effect.

SMILES	Pin1 inh	PI5P4Ka inh	PI4K2A block	PGK inhibitor
Cc1cc(C)c2sc(NC(=O)c3ccc(N4C(=O)CCC4=O)cc3)nc2c1	15%	-10	4	-9%
Cc1cccc(C)c1NC(=O)[C@@H]1CC(=O)O[C@@H]1c1ccccc1	·	·	-5	·
O=[N+]([O-])c1ccc2c(c1)-c1ccccc1C2O (centres undefined)	·	-69*	0	5%
CCOc1ccc(S(=O)(=O)Nc2ccc(C(=O)N/N=C/c3c(C)nn(-c4ccccc4)c3N3CCCC3)cc2)cc1	-1%	-74*	-2	i
CSc1nc(O)c(C(c2ccccc2)c2c(O)nc(SC)[nH]c2=O)c(=O)[nH]1	-5%	-53*	-3	1%
O=C(Nc1ccc(O)cc1)c1ccc2c(c1)C(=O)N(Cc1ccco1)C2=O	?	-57*	-4	-12%
Cc1ccc(C(=O)Nc2nnc(-c3ccncc3)o2)cc1	0%	-4	-5	-4%
C/C(=N/NC(=O)CNC(=O)c1ccc2c(c1)OCO2)c1ccc2c(c1)CCCC2	3%	4	4	3%
O=C(O)C1Nc2c(C(=O)N3CCOCC3)cccc2C2C=CCC12 (centres undefined)	?	-62*	-24	?
O=C(CSc1ncnc2nc[nH]c12)c1ccccc1	1%	-5	0	-4%
CC(=O)Nc1ccn(C2COC(COC(=O)c3ccccc3)O2)c(=O)n1 (centres undefined)	·	·	0	·
CC(=O)N(Cc1cccnc1)c1nc2c(C)cccc2s1	3%	·	-1	0%
O=C(CSc1ccsc1[N+](=O)[O-])N1CCN(c2ccccc2)CC1	?	-57*	-11	-8%
N#Cc1sc2nc(C3CC3)cc(-c3ccccc3)c2c1N	0%	-1	4	-9%
CCN(C(=O)COC(=O)c1cc2c(s1)CCCCC2)C1CCS(=O)(=O)C1 (centres undefined)	-4%	-4	3	-12%
CCOCCCNC1=C(Cl)C(=O)c2ccccc2C1=O	6%	-93*	-27	2%
COc1ccc(C(=O)CCC(=O)Nc2ccc(OC)c(Cl)c2)cc1	?	·	0	i
COc1ccc(C(=O)CCC(=O)Nc2cc(Cl)c(O)c(Cl)c2)cc1	54%	-77*	-2	-11%
CC(=O)NC1=NC(=O)/C(=C/c2cn(C(C)=O)nc2-c2ccccc2)S1	69%	-87*	-5	·
Cc1ccccc1SCc1noc(C(=O)NC(C)C)c1C(=O)O	-1%	-12	-3	-5%
Cc1ccnc2nc(C(=O)OCC(=O)NC3CCC(C)CC3)nn12 (centres undefined)	9%	0	7	-8%
CCOc1ccc2nc(N3C(=O)/C(=C/c4ccccc4)NC3=S)sc2c1	?	-54*	-2	-2%
CCN(CC)CC(=O)Oc1ccc(NC(C)=O)cc1	·	·	-2	·
CCOC(=O)C(=O)CCCCCCl	·	·	2	·
COc1cc(/C=C2/C(=O)ON=C2C)cc(Cl)c1O	8%	-59*	-6	-10%
SMILES	Pin1 inh	PI5P4Ka inh	PI4K2A block	PGK inhibitor
O=C(CSc1nc2ccccc2c2nc3ccccc3n12)NCc1ccco1	?	-19	-53*	-10%
O=C(O)c1cccc(-n2cccc2/C=C/[N+](=O)[O-])c1	?	-88*	-25	?
c1ccc(CCNc2nc(-c3ccccc3)cs2)cc1	·	·	-6	·
CC1=C(C(=O)OCc2ccccc2)C(c2ccc(Br)cc2)NC(=O)N1CCCC(=O)O (centres undefined)	2%	-80*	0	-4%
O=S(=O)(c1cccc(-c2n[nH]c(=S)n2-c2ccccc2Cl)c1)N1CCOCC1	-8%	-9	0	-7%
Fc1ccc(-[n+]2nc(Nc3ccccc3)sc2-c2c3ccccc3cc3ccccc23)cc1	0%	-63*	5	i
Cc1cc(O)c(C)c(C)c1O	·	·	4	·
O=C(CSc1ccsc1[N+](=O)[O-])N1CCN(c2ccc(Cl)cc2)CC1	-5%	-62*	-8	-11%
O=C1C=CC(=O)N1c1cccc2cccnc12	-27%	-62*	-21	-4%
COc1ccc(CN(Cc2ccccc2)C(=O)c2ccccc2N)cc1COc1ccc(NC(C)=O)cc1	-2%	·	·	·
O=[S+]([O-])(c1ccc2c(c1)OCCO2)N1CCN([S+](=O)([O-])c2ccc(F)cc2Cl)CC1	1%	·	·	·
COc1cc(Cl)ccc1OCc1cc(C(=O)N[C@H]2CCCCNC2=O)no1	-1%	-2	-2	1%
O=C(NCCc1ccccc1)c1ccc2nc(-c3ccco3)c(-c3ccco3)nc2c1	?	-63*	-24	-8%
O=C1CNC(=O)/C1=C\c1ccc(O)cc1	1%	-62*	-4	0%
N=C1/C(=C\c2ccc(SCc3ccco3)o2)C(=O)N=C2SC=NN12	?	-58*	-13	-14%
CCCCC/C(C=O)=C\c1ccccc1	·	·	2	·
COc1ccc(C2c3c(nc(C)[nH]c3=O)Oc3ccc4ccccc4c32)cc1OC (centres undefined)	-4%	·	·	·
CCN(CC)C(=O)C1=C(C)N(Cc2ccc(C(C)(C)C)cc2)C(=O)C(CC(=O)NCC2CCCCC2)C1 (centres undefined)	·	0	-4	i
S=c1[nH]nc(COc2ccccc2)n1/N=C/C=C/c1ccco1	?	-52*	-9	-7%
CC(C)(C)OC(=O)Nc1ncnc2c1C(c1ccccc1)c1c(ccc3ccccc13)O2 (centres undefined)	-1%	·	·	·
Cc1nc(N)sc1-c1csc(NCc2ccccc2)n1	15%	?	-12	5%
CC(CCC(C)C(C)(C)C)[C@@H]1CC[C@H]2C3C[C@H](OS(O)(=S)=S)[C@H]4C[C@H](OS(O)(=S)=S)[C@@H](OS(O)(=S)=S)C[C@]4(C)[C@H]3CC[C@]12C (some centres undefined) (tested in a mixture with another compound)	?	?	-59*	25µM*
CCN(CC)C(=O)CSc1nc2ccc(NC(=O)CSc3nccn3C)cc2s1	?	·	-5	-1%[11.5 µM]
O=C(CSc1nc(NS(=O)(=O)c2ccccc2)cc(=O)[nH]1)Nc1ccc(Cl)cc1	82%	?	-27	?
Cc1ccccc1NC(=O)CSc1ccsc1[N+](=O)[O-]	?	-90*	-10	?
N#CC1=C(N)Oc2n[nH]c(-c3ccncc3)c2C1c1ccsc1 (centres undefined)	-8%	·	-8	-2%
O=C(O/N=C1/CCSc2ccccc21)c1ccc(F)cc1	8%	·	-7	-6%
O=C1CC(=O)N(C2CCCCC2)C(=O)N1c1ccccc1S(=O)(=O)Oc1ccccc1	·	-64*	-26	·
Cc1cc(C)c2c(=O)n(CC(=O)Nc3cccc(F)c3)sc2n1	-1%	-67*	0	-1%
